A selection: hits, their analogues and other compounds. The true share with any hit is near 14%.
HCV inhibitor: qHTS Assay for Inhibitors of Hepatitis C Virus (HCV); Huh7.5.1 HCVcc-Cre infection, luciferase reporter, 44 h; Potency, µM (top dose mostly 41.8 µM), inactives show top-dose activity change, negative = inhibition, most hits filed as inhibitors; 3.4% of 340,000 active; also: potency is read from the fitted curve at half-maximal effect
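Cells (1,000/well) were plated 4 h before compound, then infected with HCVcc-Cre virus (~0.5 moi). After 44 h further culture, infection was read as luciferase luminescence following a 15 min substrate incubation at room temperature.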
Pf growth 96h: Primary qHTS for delayed death inhibitors of the malarial parasite plastid, 96 hour incubation. 6.9% of 320,000 active. Potency, µM (series often up to 28.7 µM), inactives show at the top dose activity change, negative = inhibition, usual class: inhibitors. AID 504834, 2011. P. falciparum luciferase reporter growth, 96 h; also: potency is read from the fitted curve at half-maximal effect
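Compounds incubated with erythrocytes infected by luciferase-expressing P. falciparum (2% hematocrit, 0.05% parasitemia final) for 96 hours, 37 C in 5% CO2. Growth inhibition scored as decreased luciferase luminescence.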
LASV entry inh: qHTS for Inhibitors of binding or entry into cells for Lassa Virus | 1.2% of 300,000 active | Potency, µM (titrated, usually from 37.9 µM), for the others: at the top dose activity change, negative = inhibition, usual class: inhibitors | AID 540256, 2011 | Lassa virus pseudotype entry inhibition, cell reporter; calls by dose curve; tested in HEK293 cells; also: potency is read from the fitted curve at half-maximal effect; nearly all actives have a fitted effect of over 50% in size
HCMV antiviral: qHTS Assay for inhibitors of the human cytomegalovirus (HCMV) | activity change, negative = inhibition, % at 57.5 µM | AID 1259415, 2018 | 4.5% of 410,000 active | HFF cells, HCMV-luciferase reporter, 72 h; stronger effect = lower value; in the data active = activity change below about -60%; inconclusive = no clear call, values can overlap the other calls; inactive = above about -39%
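After 16 h attachment at 37C, HFF cells received test compound and HCMV-luciferase (1 PFU/cell); reporter luminescence read 72 h later, data normalized against buffer-only and known inhibitor Salinomycin.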
Pf growth 48h: Primary qHTS for delayed death inhibitors of the malarial parasite plastid, 48 hour incubation. 5.9% of 310,000 active. P. falciparum luciferase growth in erythrocytes, 48 h. Potency, µM (highest dose often 28.7 µM), inactives show at the highest dose activity change, negative = inhibition, most hits filed as inhibitors. AID 504832, 2011; also: potency is read from the fitted curve at half-maximal effect
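Read-out is firefly luciferase luminescence from an integrated reporter in P. falciparum, so falling signal marks reduced parasite growth. Infected erythrocytes were at 2% hematocrit and 0.1% parasitemia (final) in Albumax-supplemented RPMI 1640.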
MARV entry inh: qHTS for inhibitors of binding or entry into cells for Marburg Virus | Marburg virus pseudotyped entry inhibition, cell reporter | Potency, µM (titrated, usually from 37.8 µM), without a hit: at the highest dose activity change, negative = inhibition, usual class: inhibitors | 1.8% of 300,000 active; calls by dose curve; tested in HEK293 cells; also: potency is read from the fitted curve at half-maximal effect
An asterisk follows results filed as active; ? = inconclusive; . = no result shown; ! = not confirmed by another sample; [ ] = another dose, or the depositor's remark. Unless noted, calls follow the shape of the dose curve; as a rule, active = well fitted inhibition curve with a large enough effect; inconclusive = small, poorly fitted or top-dose-only effect, or another doubt; inactive = no such curve, though single readings can be large or run the other way. % is scaled to controls: 0 for no effect and ±100 for the full control effect.

SMILES	HCV inhibitor	Pf growth 96h	LASV entry inh	HCMV antiviral	Pf growth 48h	MARV entry inh
COc1ccc(-c2c(C#Cc3ccsc3)c3cc(-c4ccc5c(c4)OCO5)ccc3n2C)cc1	-11%	?	.	-71*	?	.
COc1ccc2c(c1)c1c(c(=O)n(Cc3ccccc3)c(=O)n1Cc1ccc(C)cc1)n2C	.	.	5%[46.1 µM]	0	.	.
S=C(NCCSCc1ccc(Cl)cc1)Nc1ccccc1	-2%	?	?	-68*	?	12%
COC(=O)c1ccc(COc2ccc(/C=C(\C#N)c3nc4ccccc4[nH]3)cc2OC)o1	-24%	?	-27%	-5	1.3µM*	-13%
COc1ccc(C2c3c(n(C)c4ccccc34)C(=O)N2CC(=O)Nc2ccccc2F)cc1 (stereo not drawn)	.	.	-1%[46.1 µM]	0	.	.
O=C(Nc1ccc(C2=NCCN2)cc1)c1ccc(C(=O)Nc2ccc(C3=NCCN3)cc2)c(Cl)c1	8%	?	.	-12	0.52µM*	.
CC(C)NC(=O)c1ccc(COCC(F)(F)C(F)F)cc1	22%	13µM*	25%	19	.	7%
COc1ccccc1/C=C/C=N/n1c(-c2ccc(C)cc2)n[nH]c1=S	-15%	-14%	3.7µM*	29	-3%	?
O=C(O)c1cc(NS(=O)(=O)c2cccc3nsnc23)cc(C(=O)O)c1	13%	7.4µM*	.	-37	-4%[0.00184 µM]	.
CN(C)c1ccc(N=Nc2ccccc2C(=O)OCC(=O)N(C)c2ccccc2)cc1	?	?	?	?	13µM*	?
CCCCCC(=O)N1C[C@H](n2cc(-c3ccc(F)cc3)nn2)[C@@H](O)C[C@@H]1c1ccc(C)cc1	.	.	.	17	.	.
CCC(=O)N1CCN(c2ccccc2NC(=O)c2ccc(-c3cccc([N+](=O)[O-])c3)o2)CC1	?	5%	-15%	48	8.3µM*	?
O=C(Nc1cc(-c2nc3ccccc3s2)ccc1Cl)c1cc2ccccc2o1	.	.	8%[46.1 µM]	91	.	.
CCOC(=O)c1ccc(S(=O)(=O)N2CCN(c3ccccn3)CC2)cc1	11%	-14%	.	19	-11%	-9%[46.1 µM]
CCc1ccc(C(O)c2ncc(-c3ccc(Cl)cc3)[nH]2)cc1 (stereo not drawn)	.	.	.	-3	.	.
Cc1ccc(C)c(S(=O)(=O)N2CCN(C(C(=O)Nc3ccc(F)cc3)c3ccccc3)CC2)c1 (stereo not drawn)	6%	54%	-8%	?	13µM*	?
CC(C)Cn1c(NCCN(C)C)nc2c1c(=O)[nH]c(=O)n2C	3%	.	1%	-10	17%	-29%
CO[C@H]1/C=C/O[C@@]2(C)Oc3c(C)c(O)c4c(O)c(c5c(c4c3C2=O)NC2(CCN(CC(C)C)CC2)N=5)=NC(=O)/C(C)=C\C=C\[C@H](C)[C@H](O)[C@@H](C)[C@@H](O)[C@@H](C)[C@H](OC(C)=O)[C@@H]1C	.	5.4µM*	.	23	8.5µM*	.
O=C(Nc1ccc(CN2CCS(=O)(=O)CC2)cc1)c1ccc(F)cc1	-7%	11%	.	26	36%	.
Clc1cccc(CNc2nc(-c3cccnc3)nc3ccccc23)c1	?	?	-28%	?	?	-29%[46.1 µM]
Cc1cc(C)c(S(=O)(=O)Nc2cc(Cl)c3oc4c(c3c2)C(=O)CCC4)cc1C	.	.	13%[46.1 µM]	9	.	10%[46.1 µM]
O=C(Nc1nc(-c2ccco2)c(-c2ccco2)s1)c1c(F)cccc1Cl	14µM*	-11%	.	-19	-15%	.
Cc1ccc(C)c(Oc2cc(NC(=O)CCCn3nc(C)c([N+](=O)[O-])c3C)cc([N+](=O)[O-])c2)c1	13µM*	?	?	-88*	?	?
CCC1(c2ccc(C)cc2)NC(=O)N(C(C)C(=O)Nc2ccc(N3CCOCC3)cc2)C1=O (stereo not drawn)	-4%	?	10%	60	?	1%
CN1C(=O)/C(=C\c2cc(N=Nc3ccccc3)ccc2O)SC1=S	-7%	?	-1%	36	?	1%
SMILES	HCV inhibitor	Pf growth 96h	LASV entry inh	HCMV antiviral	Pf growth 48h	MARV entry inh
CCc1nn(CC(=O)N2CCCCC2)c(=O)c2cc3occc3n12	.	.	?	3	.	2%[46.1 µM]
Cc1nc2c(C(=O)NC(C)c3ccccc3)cnn2c(C)c1Cc1ccccc1 (stereo not drawn)	.	.	?	-86*	.	.
C[C@H]1C=C(C(=O)NCc2nc3ccccc3[nH]2)O[C@@H](OCc2ccc(CO)cc2)C1	?	44%	.	2	33%	.
Oc1c(C(c2ccccc2)N2CCC(O)CC2)sc2nc(-c3ccco3)nn12 (stereo not drawn)	.	.	0%[46.1 µM]	-5	.	.
Cc1ccc(C(C(=O)Nc2ccc3c(c2)OCO3)N(C)C(=O)Cc2c[nH]c3ccccc23)cc1 (stereo not drawn)	-13%	?	?	-30	?	10µM*
CC(C)OC(=O)CCCCCN1C(=O)CSC1=S	-11%	?	3%	-17	7%	-5%
O=c1c2ccccc2nc2n1C(CSc1ccccc1)CS2 (stereo not drawn)	17%	-4%	8%[46.1 µM]	-31	-8%	23%[46.1 µM]
Cc1ccc(CNC(=O)C23CN(Cc4ccccc4)CC2C(c2cccc([N+](=O)[O-])c2)=NO3)cc1 (stereo not drawn)	-20%	?	.	-2	10µM*	.
S=C(NCCc1ccccn1)Nc1ccc(Cl)cc1	-17%	15%	9%	-78*	22%	?
Cc1ccc(C(=O)CSc2nn3c(=O)c(C(C)(C)C)nnc3s2)cc1	3%	?	-4%	3	-4%	2%
Cc1ccc(CC2SC(=Nc3ccccc3)N(c3ccccc3)C2=O)cc1 (stereo not drawn)	-9%	197%	?	4	10µM*	?
CC1Cc2ccccc2N1CC(=O)NC(=O)NCc1ccccc1 (stereo not drawn)	17%	-14%	?	-28	-3%	3%[46.1 µM]
CCOC(=O)c1ccccc1NC(=O)CSc1nnnn1C	-23%	?	-6%	-18	?	7%
CNc1ccc(-c2cccc(C#N)c2)cn1	.	.	.	-29	.	.
COc1cc(/C=C/c2nc3ccccc3c(=O)n2-c2cccc(O)c2)ccc1O	?	-26%	1.3µM*	0	0%	?
CCc1noc(C)c1C(=O)N(CC(C)C)c1c(N)n(Cc2ccccc2)c(=O)[nH]c1=O	0%	5%	0%	-20	-21%	0%
COC(=O)c1c(C)nc(C)c2c(=O)oc3c(c12)CCCC3	.	.	.	.	.	13%
O=C(/C=C/c1ccccc1[N+](=O)[O-])Nc1cccc(S(=O)(=O)NC2=NCCCCC2)c1	3.2µM*	.	.	1	.	.
COc1ccc(/C(O)=C2/C(=O)C(=O)N(CCN(C)C)C2c2ccc(OC)c(OC)c2)c(C)c1 (stereo not drawn)	-1%	19%	-3%	-71*	-23%	5%
N#CC1C=Cc2ccccc2N1C(=O)c1ccccc1 (stereo not drawn)	-10%	-4%	.	-26	-7%	.

Source: PubChem BioAssay
